{"source": "PubChem BioAssay (NCI)", "experiment_in_all_cases": "NCI-60 one-dose screen, 48 h (100 = growth as untreated, 0 = no growth, -100 = all killed)", "key": {"HCT-15 colon": {"test_system": "HCT-15 colon", "details": "10 µM"}, "HT29 colon": {"test_system": "HT29 colon", "details": "10 µM"}, "SNB-75 CNS": {"test_system": "SNB-75 CNS", "details": "10 µM"}, "SNB-19 CNS": {"test_system": "SNB-19 CNS", "details": "10 µM"}, "U251 CNS": {"test_system": "U251 CNS", "details": "10 µM unless noted"}, "PC-3 prostate": {"test_system": "PC-3 prostate", "details": "10 µM"}, "SK-MEL-5 melanoma": {"test_system": "SK-MEL-5 melanoma", "details": "10 µM unless noted"}, "UACC-62 melanoma": {"test_system": "UACC-62 melanoma"}, "LOX IMVI melanoma": {"test_system": "LOX IMVI melanoma", "details": "10 µM unless noted"}, "SK-MEL-28 melanoma": {"test_system": "SK-MEL-28 melanoma", "details": "10 µM"}, "SK-MEL-2 melanoma": {"test_system": "SK-MEL-2 melanoma", "details": "10 µM"}, "EKVX NSCLC": {"test_system": "EKVX NSCLC", "details": "10 µM"}, "SN12C renal": {"test_system": "SN12C renal", "details": "10 µM"}, "UO-31 renal": {"test_system": "UO-31 renal", "details": "10 µM"}, "TK-10 renal": {"test_system": "TK-10 renal"}, "ACHN renal": {"test_system": "ACHN renal", "details": "10 µM"}, "CAKI-1 renal": {"test_system": "CAKI-1 renal", "details": "10 µM"}, "A498 renal": {"test_system": "A498 renal", "details": "10 µM"}, "CCRF-CEM leukemia": {"test_system": "CCRF-CEM leukemia", "details": "10 µM"}, "MOLT-4 leukemia": {"test_system": "MOLT-4 leukemia", "details": "10 µM"}}, "note": "Values joined by “and” are separate entries in the source; they are usually repeats but may differ in a detail not shown here. Equal values may be shown once. Compounds without any hit were thinned out: in the full panel of roughly 83,000, 20% have a hit.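 In brief: 96-well plates, 48 h treatment, single concentration, percent growth endpoint.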 Unmarked numbers belong to inactive results. Active and inactive are the calls of the source. Rule for the calls: active = growth percent below 10; inactive = the rest."}
{"smiles": "CCCCCCCCCCSC(=N)N", "values": [{"measurement": "growth", "setting": "HCT-15 colon", "result": "-4.11% (active)"}, {"measurement": "growth", "setting": "HT29 colon", "result": "-27.7% (active)"}, {"measurement": "growth", "setting": "SNB-75 CNS", "result": 80.7, "unit": "%"}, {"measurement": "growth", "setting": "SNB-19 CNS", "result": 66.8, "unit": "%"}, {"measurement": "growth", "setting": "U251 CNS", "result": "5.37% (active)"}, {"measurement": "growth", "setting": "PC-3 prostate", "result": 59, "unit": "%"}, {"measurement": "growth", "setting": "SK-MEL-5 melanoma", "result": 50.7, "unit": "%"}, {"measurement": "growth", "setting": "UACC-62 melanoma; 10 µM", "result": "-35% (active)"}, {"measurement": "growth", "setting": "LOX IMVI melanoma", "result": 47.8, "unit": "%"}, {"measurement": "growth", "setting": "SK-MEL-28 melanoma", "result": 89.3, "unit": "%"}, {"measurement": "growth", "setting": "SK-MEL-2 melanoma", "result": 61.9, "unit": "%"}, {"measurement": "growth", "setting": "EKVX NSCLC", "result": 92.1, "unit": "%"}, {"measurement": "growth", "setting": "SN12C renal", "result": 60.9, "unit": "%"}, {"measurement": "growth", "setting": "UO-31 renal", "result": 53.4, "unit": "%"}, {"measurement": "growth", "setting": "TK-10 renal; 10 µM", "result": 60, "unit": "%"}, {"measurement": "growth", "setting": "ACHN renal", "result": 50.1, "unit": "%"}, {"measurement": "growth", "setting": "CAKI-1 renal", "result": 46.4, "unit": "%"}, {"measurement": "growth", "setting": "A498 renal", "result": 95.1, "unit": "%"}, {"measurement": "growth", "setting": "CCRF-CEM leukemia", "result": 51.3, "unit": "%"}, {"measurement": "growth", "setting": "MOLT-4 leukemia", "result": 15.2, "unit": "%"}]}
{"smiles": "CSC1SCC2C(=O)N(C)C(C(C)C)C(=O)OCC(NC(=O)c3cnc4ccccc4n3)C(=O)NC(C)C(=O)N(C)C1C(=O)N(C)C(C(C)C)C(=O)OCC(NC(=O)c1cnc3ccccc3n1)C(=O)NC(C)C(=O)N2C", "note": "(configuration not stated)", "values": [{"measurement": "growth", "setting": "HCT-15 colon", "result": "4.08% (active)"}, {"measurement": "growth", "setting": "HT29 colon", "result": "2.66% (active)"}, {"measurement": "growth", "setting": "SNB-75 CNS", "result": "-80.2% (active)"}, {"measurement": "growth", "setting": "SNB-19 CNS", "result": "-13.3% (active)"}, {"measurement": "growth", "setting": "U251 CNS", "result": "5.23% (active)"}, {"measurement": "growth", "setting": "PC-3 prostate", "result": "-12.7% (active)"}, {"measurement": "growth", "setting": "SK-MEL-5 melanoma", "result": "-73.1% (active)"}, {"measurement": "growth", "setting": "UACC-62 melanoma; 10 µM", "result": "-77% (active)"}, {"measurement": "growth", "setting": "LOX IMVI melanoma", "result": "3.98% (active)"}, {"measurement": "growth", "setting": "SK-MEL-28 melanoma", "result": "-13.9% (active)"}, {"measurement": "growth", "setting": "SK-MEL-2 melanoma", "result": "-28.3% (active)"}, {"measurement": "growth", "setting": "EKVX NSCLC", "result": "-8.18% (active)"}, {"measurement": "growth", "setting": "SN12C renal", "result": "8.11% (active)"}, {"measurement": "growth", "setting": "UO-31 renal", "result": 13.4, "unit": "%"}, {"measurement": "growth", "setting": "TK-10 renal; 10 µM", "result": 20.1, "unit": "%"}, {"measurement": "growth", "setting": "ACHN renal", "result": "2.44% (active)"}, {"measurement": "growth", "setting": "CAKI-1 renal", "result": "-13% (active)"}, {"measurement": "growth", "setting": "A498 renal", "result": "-76.6% (active)"}, {"measurement": "growth", "setting": "CCRF-CEM leukemia", "result": "-25.7% (active)"}, {"measurement": "growth", "setting": "MOLT-4 leukemia", "result": "-33.8% (active)"}]}
{"smiles": "NNc1ccc2ccccc2c1", "values": [{"measurement": "growth", "setting": "HCT-15 colon", "result": "91.2% and 97%"}, {"measurement": "growth", "setting": "HT29 colon", "result": "99.8% and 104%"}, {"measurement": "growth", "setting": "SNB-75 CNS", "result": "79.1% and 75.7%"}, {"measurement": "growth", "setting": "SNB-19 CNS", "result": "99% and 102%"}, {"measurement": "growth", "setting": "U251 CNS", "result": "103% and 101%"}, {"measurement": "growth", "setting": "PC-3 prostate", "result": "73% and 82%"}, {"measurement": "growth", "setting": "SK-MEL-5 melanoma", "result": "89.3% and 87.6%"}, {"measurement": "growth", "setting": "UACC-62 melanoma; 10 µM", "result": "78% and 99.9%"}, {"measurement": "growth", "setting": "LOX IMVI melanoma", "result": "75.5% and 91.7%"}, {"measurement": "growth", "setting": "SK-MEL-28 melanoma", "result": "111% and 114%"}, {"measurement": "growth", "setting": "SK-MEL-2 melanoma", "result": "101% and 108%"}, {"measurement": "growth", "setting": "EKVX NSCLC", "result": "76.7% and 93%"}, {"measurement": "growth", "setting": "SN12C renal", "result": "94.7% and 102%"}, {"measurement": "growth", "setting": "UO-31 renal", "result": "52.5% and 68.7%"}, {"measurement": "growth", "setting": "TK-10 renal; 10 µM", "result": "109% and 120%"}, {"measurement": "growth", "setting": "ACHN renal", "result": "81.6% and 98.7%"}, {"measurement": "growth", "setting": "CAKI-1 renal", "result": "84.6% and 95.5%"}, {"measurement": "growth", "setting": "A498 renal", "result": 88.5, "unit": "%"}, {"measurement": "growth", "setting": "CCRF-CEM leukemia", "result": "84.1% and 114%"}, {"measurement": "growth", "setting": "MOLT-4 leukemia", "result": "94.3% and 109%"}]}
{"smiles": "COC(=O)C1=COC(C)C2C[n+]3ccc4c([nH]c5ccccc54)c3CC12", "note": "(configuration not stated)", "values": [{"measurement": "growth", "setting": "HCT-15 colon", "result": "104% and 101%"}, {"measurement": "growth", "setting": "HT29 colon", "result": "99.4% and 81.3%"}, {"measurement": "growth", "setting": "SNB-75 CNS", "result": "83.3% and 92.8%"}, {"measurement": "growth", "setting": "SNB-19 CNS", "result": "101% and 90.3%"}, {"measurement": "growth", "setting": "U251 CNS", "result": "101% and 88.4%"}, {"measurement": "growth", "setting": "PC-3 prostate", "result": "92% and 75.7%"}, {"measurement": "growth", "setting": "SK-MEL-5 melanoma", "result": "100% and 93.6%"}, {"measurement": "growth", "setting": "UACC-62 melanoma; 10 µM", "result": "91.1% and 83.1%"}, {"measurement": "growth", "setting": "UACC-62 melanoma; 100 µM", "result": "52.7% and 32.5%"}, {"measurement": "growth", "setting": "LOX IMVI melanoma", "result": "98.9% and 98%"}, {"measurement": "growth", "setting": "SK-MEL-28 melanoma", "result": "106% and 103%"}, {"measurement": "growth", "setting": "SK-MEL-2 melanoma", "result": "103% and 85.1%"}, {"measurement": "growth", "setting": "EKVX NSCLC", "result": "102% and 93%"}, {"measurement": "growth", "setting": "SN12C renal", "result": "95.9% and 78.7%"}, {"measurement": "growth", "setting": "UO-31 renal", "result": "79.1% and 73.4%"}, {"measurement": "growth", "setting": "TK-10 renal; 10 µM", "result": "107% and 126%"}, {"measurement": "growth", "setting": "TK-10 renal; 100 µM", "result": "110% and 56.8%"}, {"measurement": "growth", "setting": "ACHN renal", "result": "99.7% and 88.9%"}, {"measurement": "growth", "setting": "CAKI-1 renal", "result": "101% and 94.4%"}, {"measurement": "growth", "setting": "A498 renal", "result": "72.8% and 94.7%"}, {"measurement": "growth", "setting": "CCRF-CEM leukemia", "result": "97.4% and 104%"}, {"measurement": "growth", "setting": "MOLT-4 leukemia", "result": "98.8% and 94.3%"}]}
{"smiles": "OCC1OC(n2cnc3c(=S)nc[nH]c32)C(O)C1O", "note": "(configuration not stated)", "values": [{"measurement": "growth", "setting": "HCT-15 colon", "result": "104% and 55.5%"}, {"measurement": "growth", "setting": "HT29 colon", "result": "98.4% and 45.9%"}, {"measurement": "growth", "setting": "SNB-75 CNS", "result": "110% and 60.5%"}, {"measurement": "growth", "setting": "SNB-19 CNS", "result": "111% and 97.4%"}, {"measurement": "growth", "setting": "U251 CNS", "result": "93.5% and 83.2%"}, {"measurement": "growth", "setting": "PC-3 prostate", "result": "89.1% and 73.1%"}, {"measurement": "growth", "setting": "SK-MEL-5 melanoma", "result": "102% and 80.9%"}, {"measurement": "growth", "setting": "UACC-62 melanoma; 10 µM", "result": "92.3% and 26.7%"}, {"measurement": "growth", "setting": "LOX IMVI melanoma", "result": "98.2% and 16.1%"}, {"measurement": "growth", "setting": "SK-MEL-28 melanoma", "result": 113, "unit": "%"}, {"measurement": "growth", "setting": "SK-MEL-2 melanoma", "result": "100% and 57.6%"}, {"measurement": "growth", "setting": "EKVX NSCLC", "result": "106% and 119%"}, {"measurement": "growth", "setting": "SN12C renal", "result": "95.1% and 82.5%"}, {"measurement": "growth", "setting": "UO-31 renal", "result": "93.9% and 50.5%"}, {"measurement": "growth", "setting": "TK-10 renal; 10 µM", "result": "97.9% and 40.7%"}, {"measurement": "growth", "setting": "ACHN renal", "result": "103% and 32.9%"}, {"measurement": "growth", "setting": "CAKI-1 renal", "result": "104% and 18%"}, {"measurement": "growth", "setting": "A498 renal", "result": "105% and 119%"}, {"measurement": "growth", "setting": "CCRF-CEM leukemia", "result": "107% and 32.7%"}, {"measurement": "growth", "setting": "MOLT-4 leukemia", "result": "120% and 35.7%"}]}
